# PubChem BioAssay (NCATS)
# Active and inactive are the calls of the source. Calls follow the shape of the dose curve; as a rule, active = well fitted curve in the direction sought with a large enough effect; inconclusive = small, poorly fitted or top-dose-only effect, or another doubt; inactive = no such curve, though single readings can be large or run the other way.
# Biological target: Alpha-galactosidase (Coffea arabica) (UniProt Q42656)
# Assay: Counterscreen for Glucocerebrosidase Inhibitors: qHTS Assay for Coffee Bean alpha-Galactosidase at pH 4.5 (AID 957)
# Details: purified coffee bean alpha-galactosidase, fluorogenic substrate; series mostly up to 76.9 µM; activity change, negative = inhibition: at the top concentration
# Source text: NIH Chemical Genomics Center [NCGC]
# NIH Molecular Libraries Screening Centers Network [MLSCN]
# PI Name: Zheng, Wei [NIH]
# Alpha-galactosidase is a homodimeric glycoprotein that hydrolyzes the terminal alpha-galactosyl moieties from glycolipids and glycoproteins. Deficiency of this enzyme results in Fabry Disease with progressive accumulation of globotriaosylceramide and other glycosphingolipids in vascular endothelial cells that causes renal failure, myocardial infarction and stroke, and premature death in patients. It has reported that the improper folding and trafficking of alpha-galactosidase resulted from the genetic mutations may account for a significant numbers of Fabry patients. […] We optimized this coffee bean alpha-galactosidase assay in 1536-well plate format as a counter-screen assay for identifying the selective small molecule inhibitors of other lysosomal enzymes.
# NCGC Assay Protocol Summary:
# This is a fluorogenic enzyme assay with 4-Methylumbelliferyl alpha-D-galactopyranoside as the substrate and green coffee bean […] (from Sigma-Aldrich) as the enzyme preparation. Upon the hydrolysis of this fluorogenic substrate, the resulting product, […]. 4-Methyllumbelliferone, can be excited at 365 nm and emits at 440 nm which can be detected by a standard fluorescence plate reader. Data were normalized to the controls for basal activity (without enzyme) and 100% activity (with enzyme). In the AC50 values were determined from concentration-response data modeled with the standard Hill equation.
# Assay buffer: 50 mM citric acid, 0.005% Tween-20, pH 4.5. (pH 5.9 is an optimal condition for this enzyme assay. This assay in pH 4.5 is used for comparison the inhibitor activities with the human alpha-galactosidase assay)
# 1536-well assay protocol for the coffee bean alpha-galactosidase:
# (1) Add 2 ul/well of enzyme (2 nM final)
# (2) Add 23 nL compounds in DMSO solution. The final titration was 0.7 nM to 77 uM.
# (3) Add 1 ul of substrate (80 uM final)
# (4) Incubate at room temperature for 20 min.
# (5) Add 2 ul stop solution (1M NaOH and 1M Glycine mixture, pH 10)
# (6) Detect the assay plate in a ViewLux plate reader (PerkinElmer) with Ex=365 nm and Em=440nm.
# Keywords: Alpha-galactosidase, Fabry Disease, pharmacological chaperone, chaperone therapy, high throughput screening, alpha-galactosidase inhibitor, MLSMR, MLSCN, NIH Roadmap, qHTS and NCGC
# Sequence of Alpha-galactosidase (Coffea arabica) (Q42656 whole entry, looked up): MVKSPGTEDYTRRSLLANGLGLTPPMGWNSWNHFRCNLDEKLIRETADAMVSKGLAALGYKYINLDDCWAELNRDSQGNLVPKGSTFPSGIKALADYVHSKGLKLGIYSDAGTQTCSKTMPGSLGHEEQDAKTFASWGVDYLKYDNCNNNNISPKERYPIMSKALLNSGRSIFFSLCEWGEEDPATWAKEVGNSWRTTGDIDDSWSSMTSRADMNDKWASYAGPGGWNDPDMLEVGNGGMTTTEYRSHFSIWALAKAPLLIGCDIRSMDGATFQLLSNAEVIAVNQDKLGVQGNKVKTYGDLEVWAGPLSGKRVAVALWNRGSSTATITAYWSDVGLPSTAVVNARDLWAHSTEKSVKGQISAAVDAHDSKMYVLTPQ
SMILES,"activity change, negative = inhibition",outcome
CCCCC1C(=O)N(c2ccccc2)N(c2ccccc2)C1=O,1.93% (inactive),
c1cnc(N2CCN(Cc3ccc4c(c3)OCO4)CC2)nc1,-4.37% (inactive),
C[C@H](N)[C@H](O)c1ccc(O)c(O)c1,1.52% (inactive),
NC(=O)CC[C@@H](N)C(=O)O,1.9% (inactive),
c1cc(CN2CCCCC2)cc(OCCCNc2nc3ccccc3s2)c1,-10.8% (inactive),
C[C@]12C=CC(=O)C=C1CC[C@H]1[C@@H]3C[C@@H](O)[C@](O)(C(=O)CO)[C@@]3(C)C[C@H](O)[C@@]12F,-1.88% (inactive),
C=Cc1c(C)c2cc3[nH]c(cc4nc(cc5nc(cc1[nH]2)C(C)=C5CCC(=O)O)C(CCC(=O)O)=C4C)c(C)c3C=C,-0.471% (inactive),
O=C(c1ccc(F)cc1)C1CCN(CCn2c(=O)[nH]c3ccccc3c2=O)CC1,-2.42% (inactive),
COc1ccc(CN(CCN(C)C)c2ccccn2)cc1,1.12% (inactive),
O=C1CC2(CCCC2)CC(=O)N1CCCCN1CCN(c2ncccn2)CC1,1.63% (inactive),
Nc1ccn([C@H]2CC[C@@H](CO)O2)c(=O)n1,3.85% (inactive),
CNC[C@H](O)c1ccc(O)c(O)c1,,inactive
C(=C\c1ccccc1)/CN1CCN(C(c2ccccc2)c2ccccc2)CC1,-0.977% (inactive),
C[N+](C)(C)CCCCCCCCCC[N+](C)(C)C,3.95% (inactive),
c1ccc2nc(N3CCNCC3)ccc2c1,-0.498% (inactive),
CCc1cccc2c3c([nH]c12)C(CC)(CC(=O)O)OCC3 (stereo not given),1.48% (inactive),
COc1cc(C(=O)OCCCN2CCCN(CCCOC(=O)c3cc(OC)c(OC)c(OC)c3)CC2)cc(OC)c1OC,-0.976% (inactive),
Cc1ccc(C(=O)Nc2ccc(S(=O)(=O)O)c3cc(S(=O)(=O)O)cc(S(=O)(=O)O)c23)cc1NC(=O)c1cccc(NC(=O)Nc2cccc(C(=O)Nc3cc(C(=O)Nc4ccc(S(=O)(=O)O)c5cc(S(=O)(=O)O)cc(S(=O)(=O)O)c45)ccc3C)c2)c1,-7.78% (inactive),
CN(C)C(=O)Oc1cccc([N+](C)(C)C)c1,1.8% (inactive),
CN1[C@@H]2CC[C@H]1CC(OC(=O)c1c[nH]c3ccccc13)C2 (stereo not given in full),-1.23% (inactive),

SMILES,"activity change, negative = inhibition",outcome
CN(C(=O)CCCOc1ccc2[nH]c(=O)ccc2c1)C1CCCCC1,0.0935% (inactive),
Clc1ccccc1C(c1ccccc1)(c1ccccc1)n1ccnc1,-13.5% (inactive),
Cc1[nH]c(=O)c(C#N)cc1-c1ccc2nccn2c1,-0.24% (inactive),
C[C@]12CC[C@@H]3c4ccc(O)cc4CC[C@H]3[C@@H]1CCC2=O,0.518% (inactive),
CCCC(C(=O)OCCN(CC)CC)(c1ccccc1)c1ccccc1,-5.24% (inactive),
Cc1ccc(N(CC2=NCCN2)c2cccc(O)c2)cc1,-4.24% (inactive),
COC(=O)[C@@H](N)Cc1ccc(O)c(O)c1,-1.4% (inactive),
CN1CCC(=C2c3ccccc3CC(=O)c3sccc32)CC1,0.0208% (inactive),
COc1cc2c(cc1OC)-c1cc(=Nc3c(C)cc(C)cc3C)n(C)c(=O)n1CC2,-2.75% (inactive),
Nc1c2c(nc3ccccc13)CCCC2,3.54% (inactive),
OCc1cc(C(O)CNCCCCCCOCCCCc2ccccc2)ccc1O (stereo not given),0.935% (inactive),
O=C(O)CCc1nc(-c2ccccc2)c(-c2ccccc2)o1,-2.18% (inactive),
C[N+](C)(C)CCOC(=O)CCC(=O)OCC[N+](C)(C)C,3.22% (inactive),
COCC(=O)O[C@]1(CCN(C)CCCc2nc3ccccc3[nH]2)CCc2cc(F)ccc2[C@@H]1C(C)C,-8.46% (inactive),
COc1ccc(C(=O)N2CCCC2=O)cc1,3.34% (inactive),
Cc1cc(C(C)(C)C)cc(C)c1CC1=NCCN1,0.374% (inactive),
Cc1ccc(=O)n(-c2ccccc2)c1,0.127% (inactive),
COC(=O)C1=C(C)NC(C)=C(C(=O)OC)C1c1ccccc1[N+](=O)[O-],-4.14% (inactive),
O=C(CCCN1CCC(O)(c2cccc(C(F)(F)F)c2)CC1)c1ccc(F)cc1,-1.42% (inactive),
CCNC(=O)N1CCN(CCCC(c2ccc(F)cc2)c2ccc(F)cc2)CC1,-2.7% (inactive),
